# Measurements reported in PubChem BioAssay AID1159580 (chemical genetic matrix, 2015).
# Where “and” joins values, the source holds several entries; their conditions need not be identical. Equal entries are not always repeated. In all, about 5,500 compounds went through this assay and about 2,000 (36%) were called active. Roughly 18% stayed inconclusive and do not appear here. Cut-off read from the data, not from the text of the source: active = normalized growth mostly below about 0.91 (no sharp cut-off); inconclusive = no clear call, values can overlap the other calls; inactive = mostly above about 0.92. Some of the results follow.
# Experiment: chemical genetic growth profiling, strain panel (AID 1159580);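 note: tested at 20 µM; growth read once vehicle control cultures reached saturation at 30 °C; 1 = growth at the plate median or of vehicle wells; lower values mean less growth of the strain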
# Settings: S. cerevisiae deletion strains, growth OD
structure (smiles),measurement,setting,value
O=c1c(O)c(-c2ccccc2)oc2ccc3occc3c12,normalized growth,"locus YAL013W, strain DEP1, stronger effect = lower value",0.925 (inactive)
same,normalized growth,"locus YAL021C, strain ccr4, stronger effect = lower value",0.987 (inactive)
same,normalized growth,"locus YAL026C, strain drs2, stronger effect = lower value",0.808 (active)
same,normalized growth,"locus YAL030W, strain snc1, stronger effect = lower value",0.902 (active)
same,normalized growth,"locus YBL061C, strain skt5, stronger effect = lower value",0.811 (active)
same,normalized growth,"locus YBR009C, strain hhf1, stronger effect = lower value",0.627 (active)
same,normalized growth,"locus YBR021W, strain FUR4, stronger effect = lower value",0.889 (inactive)
same,normalized growth,"locus YBR023C, strain chs3, stronger effect = lower value",0.71 (active)
same,normalized growth,"locus YBR171W, strain sec66, stronger effect = lower value",0.962 (inactive)
same,normalized growth,"locus YBR229C, strain ROT2, stronger effect = lower value",0.955 (inactive)
same,normalized growth,"locus YBR231C, strain swc5, stronger effect = lower value",0.799 (active)
same,normalized growth,"locus YBR279W, strain paf1, stronger effect = lower value",0.796 (active)
same,normalized growth,"locus YCL011C, strain gbp2, stronger effect = lower value",0.814 (active)
same,normalized growth,"locus YCL016C, strain dcc1, stronger effect = lower value",0.766 (active)
same,normalized growth,"locus YCL029C, strain bik1, stronger effect = lower value",0.749 (active)
same,normalized growth,"locus YCL061C, strain MRC1, stronger effect = lower value",0.801 (active)
same,normalized growth,"locus YCL069W, strain vba3, stronger effect = lower value",0.662 (active)
same,normalized growth,"locus YCR088W, strain abp1, stronger effect = lower value",0.93 (inactive)
same,normalized growth,"locus YDL005C, strain med2, stronger effect = lower value",0.951 (inactive)
same,normalized growth,"locus YDL035C, strain GPR1, stronger effect = lower value",0.849 (active)
same,normalized growth,"locus YDL040C, strain nat1, stronger effect = lower value",0.93 (active)
same,normalized growth,"locus YDL074C, strain BRE1, stronger effect = lower value",0.671 (active)
same,normalized growth,"locus YDL101C, strain DUN1, stronger effect = lower value",0.858 (active)
same,normalized growth,"locus YDL185W, strain tfp1, stronger effect = lower value",0.938 (inactive)
same,normalized growth,"locus YDL192W, strain arf1, stronger effect = lower value",0.731 (active)
same,normalized growth,"locus YDR001C, strain nth1, stronger effect = lower value",0.956 (inactive)
same,normalized growth,"locus YDR069C, strain doa4, stronger effect = lower value",0.941 (inactive)
same,normalized growth,"locus YDR101C, strain arx1, stronger effect = lower value",0.765 (active)
same,normalized growth,"locus YDR137W, strain rgp1, stronger effect = lower value",0.798 (active)
same,normalized growth,"locus YDR150W, strain NUM1, stronger effect = lower value",0.954 (inactive)
same,normalized growth,"locus YDR159W, strain sac3, stronger effect = lower value",0.742 (active)
same,normalized growth,"locus YDR162C, strain NBP2, stronger effect = lower value",0.782 (active)
same,normalized growth,"locus YDR195W, strain ref2",1.23 [resistant] (active)
same,normalized growth,"locus YDR297W, strain sur2, stronger effect = lower value",0.849 (active)
same,normalized growth,"locus YDR318W, strain mcm21, stronger effect = lower value",0.799 (active)
same,normalized growth,"locus YDR334W, strain swr1, stronger effect = lower value",0.913 (inactive)
same,normalized growth,"locus YDR335W, strain msn5, stronger effect = lower value",0.773 (active)
same,normalized growth,"locus YDR388W, stronger effect = lower value",0.847 (active)
same,normalized growth,"locus YDR392W, strain spt3, stronger effect = lower value",0.172 (active)
same,normalized growth,"locus YDR502C, strain sam2, stronger effect = lower value",0.783 (active)
same,normalized growth,"locus YEL003W, strain gim4, stronger effect = lower value",0.814 (active)
same,normalized growth,"locus YEL037C, strain rad23, stronger effect = lower value",0.86 (active)
same,normalized growth,"locus YEL061C, strain CIN8 (second series), stronger effect = lower value",0.71 (active)
same,normalized growth,"locus YEL061C, strain CIN8, stronger effect = lower value",0.93 (inactive)
same,normalized growth,"locus YER015W, strain faa2, stronger effect = lower value",0.829 (active)
same,normalized growth,"locus YER016W, strain bim1, stronger effect = lower value",0.92 (active)
same,normalized growth,"locus YER110C, stronger effect = lower value",0.767 (active)
same,normalized growth,"locus YER111C, strain swi4, stronger effect = lower value",0.793 (active)
same,normalized growth,"locus YER155C, strain BEM2 (second series), stronger effect = lower value",0.25 (active)
same,normalized growth,"locus YER155C, strain BEM2, stronger effect = lower value",0.807 (active)
same,normalized growth,"locus YER167W, strain BCK2, stronger effect = lower value",0.9 (active)
same,normalized growth,"locus YFR010W, strain ubp6, stronger effect = lower value",0.926 (inactive)
same,normalized growth,"locus YGL078C, strain dbp3, stronger effect = lower value",0.884 (active)
same,normalized growth,"locus YGL086W, strain mad1, stronger effect = lower value",0.764 (active)
same,normalized growth,"locus YGL167C, strain pmr1, stronger effect = lower value",0.919 (inactive)
same,normalized growth,"locus YGL173C, strain kem1, stronger effect = lower value",0.833 (active)
same,normalized growth,"locus YGL227W, strain vid30, stronger effect = lower value",0.888 (active)
same,normalized growth,"locus YGL240W, strain doc1, stronger effect = lower value",0.566 (active)
same,normalized growth,"locus YGL248W, strain PDE1, stronger effect = lower value",0.801 (active)
same,normalized growth,"locus YGL253W, strain hxk2, stronger effect = lower value",0.501 (active)
same,normalized growth,"locus YGR135W, strain pre9, stronger effect = lower value",0.713 (active)
same,normalized growth,"locus YGR229C, strain SMI1, stronger effect = lower value",0.416 (active)
same,normalized growth,"locus YGR252W, strain gcn5, stronger effect = lower value",0.593 (active)
same,normalized growth,"locus YHR013C, strain ard1, stronger effect = lower value",0.921 (inactive)
same,normalized growth,"locus YHR027C, strain rpn1, stronger effect = lower value",0.937 (inactive)
same,normalized growth,"locus YHR030C, strain SLT2, stronger effect = lower value",0.72 (active) and 0.968 (inactive)
same,normalized growth,"locus YHR079C, strain IRE1 (second series), stronger effect = lower value",0.873 (active)
same,normalized growth,"locus YHR079C, strain IRE1, stronger effect = lower value",0.956 (inactive)
same,normalized growth,"locus YHR094C, strain hxt1, stronger effect = lower value",0.904 (active)
same,normalized growth,"locus YHR142W, strain chs7, stronger effect = lower value",0.367 (active)
same,normalized growth,"locus YHR200W, strain rpn10, stronger effect = lower value",0.798 (active)
same,normalized growth,"locus YIL066C, strain RNR3, stronger effect = lower value",0.833 (active)
same,normalized growth,"locus YIL073C, strain SPO22, stronger effect = lower value",0.733 (inactive)
same,normalized growth,"locus YIL125W, strain kgd1, stronger effect = lower value",0.886 (active)
same,normalized growth,"locus YIR030C, strain dcg1, stronger effect = lower value",0.794 (active)
same,normalized growth,"locus YJL092W, strain hpr5, stronger effect = lower value",0.879 (active)
same,normalized growth,"locus YJL095W, strain BCK1 (second series), stronger effect = lower value",0.562 (active)
same,normalized growth,"locus YJL095W, strain BCK1, stronger effect = lower value",0.437 (active) and 0.978 (inactive)
same,normalized growth,"locus YJL115W, strain asf1, stronger effect = lower value",0.943 (inactive)
same,normalized growth,"locus YJL129C, strain trk1, stronger effect = lower value",0.852 (active)
same,normalized growth,"locus YJL134W, strain LCB3, stronger effect = lower value",0.956 (inactive)
same,normalized growth,"locus YJL154C, strain vps35, stronger effect = lower value",0.939 (inactive)
same,normalized growth,"locus YJL164C, strain tpk1, stronger effect = lower value",0.781 (active)
same,normalized growth,"locus YJL166W, strain qcr8, stronger effect = lower value",0.74 (active)
same,normalized growth,"locus YJL168C, strain set2, stronger effect = lower value",0.925 (active)
same,normalized growth,"locus YJL187C, strain SWE1 (second series), stronger effect = lower value",0.847 (active)
same,normalized growth,"locus YJR043C, strain POL32, stronger effect = lower value",0.64 (active)
same,normalized growth,"locus YJR066W, strain TOR1, stronger effect = lower value",0.883 (inactive)
